# High-throughput results: PubChem BioAssay, National Center for Advancing Translational Sciences (NCATS)
# Rows were chosen to be rich in hits. Some 22% of all compounds tested hit in one or more screens of this group.
# Pf growth 96h: inhibits malaria parasite growth, 96 h | P. falciparum luciferase reporter growth, 96 h | Potency, µM (titrated, usually from 28.7 µM), inactives show top-dose activity change, negative = inhibition, most hits filed as inhibitors | 320,000 tested, 6.9% active; also: potency is read from the fitted curve at half-maximal effect; % is scaled to controls: 0 for no effect and ±100 for the full control effect
#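 Infected RBCs, 2% Hct / 0.05% parasitemia final; luciferase-reporter P. falciparum; cpd 96 h, 37 C, 5% CO2; luciferase detection reagent; luminescence.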
# LmPK inh: blocks Leishmania mexicana pyruvate kinase activity; Potency, µM (doses to about 57.5 µM), for inactives: at the top dose activity change, negative = inhibition, most hits filed as inhibitors; 290,000 tested, 0.37% active; AID 1721; purified LmPK, Kinase-Glo ATP luminescence, 1 h; also: potency is read from the fitted curve at half-maximal effect; % is scaled to controls: 0 for no effect and ±100 for the full control effect
# Target sequence (Q27686 whole entry, looked up): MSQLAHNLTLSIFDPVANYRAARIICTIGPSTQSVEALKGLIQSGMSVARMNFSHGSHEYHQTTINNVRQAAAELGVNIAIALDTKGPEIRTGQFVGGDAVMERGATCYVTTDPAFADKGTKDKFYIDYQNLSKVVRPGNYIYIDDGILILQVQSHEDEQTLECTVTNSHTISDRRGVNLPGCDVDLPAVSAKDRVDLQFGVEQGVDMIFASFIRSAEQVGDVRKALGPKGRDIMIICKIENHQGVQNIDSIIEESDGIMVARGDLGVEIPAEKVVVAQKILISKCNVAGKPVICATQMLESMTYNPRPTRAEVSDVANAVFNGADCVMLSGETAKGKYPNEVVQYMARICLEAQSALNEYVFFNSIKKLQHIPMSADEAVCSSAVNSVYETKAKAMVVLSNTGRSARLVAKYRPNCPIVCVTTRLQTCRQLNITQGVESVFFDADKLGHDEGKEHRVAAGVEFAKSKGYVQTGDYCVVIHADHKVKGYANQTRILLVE
#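 Screened at intermediate enzyme activity to detect both inhibitors and activators: LmPK at 0.1 nM, with a 0.5 nM enzyme column as activation reference. PEP 0.5 mM, ADP 0.1 mM; ATP detected by luminescence after 1 h.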
# Pf growth 48h: P. falciparum growth inhibition at 48 hours (one generation). AID 504832. P. falciparum luciferase growth in erythrocytes, 48 h. 310,000 tested, 5.9% active. Potency, µM (titrated, usually from 28.7 µM), for inactives: at the top dose activity change, negative = inhibition, most hits filed as inhibitors; also: potency is read from the fitted curve at half-maximal effect; % is scaled to controls: 0 for no effect and ±100 for the full control effect
#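 Erythrocytes infected with P. falciparum carrying an integrated firefly luciferase reporter (2% hematocrit, 0.1% parasitemia final) were exposed to compounds in RPMI 1640 with 0.5% Albumax at 37 C, 5% CO2. Growth inhibition was scored as reduced luminescence.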
# CHX counter: affects cycloheximide protein synthesis inhibition readout, counter-screen | max response, % | 300,000 tested, 12% active | cell reporter, cycloheximide protein synthesis inhibition counterscreen | AID 2314; in the data active = max response mostly above about 13%, no sharp cut-off; inactive = mostly below about 14%; also: read at 38.3 µM for the half of the compounds with a filed dose; 0% is about no effect
# Shiga toxin inh: Shiga toxin inhibition | Vero cells, Shiga toxin protein synthesis inhibition reporter | inhibition, % at 38.7 µM | 290,000 tested, 9.2% active; in the data active = inhibition mostly above about 28%, no sharp cut-off; inactive = mostly below about 43%; also: 0% is about no effect
# Starred values were filed as active, the others as inactive; u = inconclusive; x = no result shown; [ ] = dose if it differs, or a comment. Unless noted, calls follow the shape of the dose curve; as a rule, active = well fitted inhibition curve with a large enough effect; inconclusive = small, poorly fitted or top-dose-only effect, or another doubt; inactive = no such curve, though single readings can be large or run the other way.
SMILES,Pf growth 96h,LmPK inh,Pf growth 48h,CHX counter,Shiga toxin inh
CCCCn1c(N)c(N(CC(C)C)C(=O)C(C)SCc2nc3sc(C)c(C)c3c(=O)[nH]2)c(=O)[nH]c1=O (configuration not stated),7.1%,x,11.7µM*,x,x
C/C(=N/Nc1ccnc2cc(Cl)ccc12)c1ccc(N)cc1,0.465µM*,x,0.828µM*,x,x
CC(C)(C)C(=O)Nc1nnc(CSCc2ccccc2F)s1,1.1%,2.1%,x,90.2*,105.4*
CC1=C/C(=C(/c2cc(C)c(O)c(Br)c2)c2ccccc2S(=O)(=O)O)C=C(Br)C1=O,-6.1%,20µM*,u,-9.5,-5.4
C/C(CC(=O)Nc1cccc(Cl)c1Cl)=N\NC(=O)c1ccccc1N,27.7%,-0.7%,6.3%,37.4*,111.9*
O=C(CN1CCCCCC1)Nc1ccc(Cl)cn1,u,-0.5%,-3.2%,9.6,18.8
Cn1cnnc1SCC(=O)Nc1ccc2nc(SCc3ccccc3F)sc2c1,x,5.4%,126.2%,49.9*,164.8*
CCCCCCOC(=O)c1ccccc1NC(=O)/C=C/C(=O)O,-20.2%,-0.6%,-7.4%,51.3*,116.9*
CN(C)C1CCN(Cc2cc(COCc3ccccc3)c3cccnc3c2O)C1 (configuration not stated),u,x,0.828µM*,x,x
O=C(NCc1ccccc1Cl)c1ccc2ccccc2n1,41.9%,7.6%,63.4%,52.1*,86.3*
CCCCOc1ccc(/C=N/NC(=O)c2nnn(-c3nonc3N)c2C)cc1,22.8%,7.1%,16.3%,-2.9,12.7
NS(=O)(=O)c1ccc(NC(=O)COC(=O)CC2Sc3ccccc3NC2=O)cc1 (configuration not stated),2.7%,x,-2.1%,x,x
CC(C(=O)Nc1ccccc1Oc1ccccc1)c1ccccc1 (configuration not stated),57.1%,-0.3%,3.5%,-2.4,20.3
O=C(c1ccc(Nc2cccc(C(F)(F)F)c2)nc1)N1CCCC1,16.5µM*,3.6%,u,8.8,18.6
C/C=C/COC(=O)c1[nH]c2c(c1C)C(=O)CC(c1ccc(N(C)C)cc1)C2 (configuration not stated),17.0%,0.9%,u,22.9*,19.7
CC(=O)Nc1ccc(S(=O)(=O)Nc2nccc(C)n2)cc1,u,-1.3%,67.3%,-3.4,22.6
CN1CCN(C(c2cccc(C(F)(F)F)c2)c2nnnn2Cc2ccccc2)CC1 (configuration not stated),-7.0%,-0.6%,u,-4.2,-5.9
O=C1c2[nH]nc(-c3ccccc3O)c2C(c2cccc(O)c2)N1Cc1ccco1 (configuration not stated),u,-3.1%,1.9%,-0.5,-11.1
c1cncc(Nc2c3ccccc3nc3ccccc23)c1,3.9%,6.8%,u,-6.0,0.8
CCOC(=O)c1ccc(NCc2nc3ccccc3n2C)cc1,18.3%,u,29.4%,32.5*,42.7
CCCCCc1nnc(NC(=O)NS(=O)(=O)c2ccc(C)cc2)s1,44.0%,4.7%,46.1%,-3.6,18.9
COc1ccc2[nH]c(=O)c(CN(CCCN(C)C)C(=O)Nc3ccc(F)cc3)cc2c1,53.8%,-2.0%,13.1µM*,-3.2,16.0
COC(=O)CSc1nccc(C)n1,49.9%,-6.5%,29.3%,-2.0,9.6
COc1cc2ccccc2cc1C(=O)Nc1ccccc1Cl,31.5%,-1.4%,u,86.5*,70.8*
Cc1cc(C)c2cc(C(=O)Nc3ccccc3)[nH]c2c1,8.28µM*,1.0%,u,42.4*,72.5*
SMILES,Pf growth 96h,LmPK inh,Pf growth 48h,CHX counter,Shiga toxin inh
Cc1cc(C)n2nc(C(=O)OCC(=O)N(C)C3CCS(=O)(=O)C3)nc2n1 (configuration not stated),-9.1%,x,-9.8%,x,x
CC(C)c1ccc(OCc2ccc(C(=O)O)o2)cc1,243.7%,20.8%,1.04µM*,35.3*,63.6*
Cc1cccc(C(C)C)c1NS(=O)(=O)c1cn(C)nc1C,-1.2%,-2.4%,u,-3.2,-6.9
O=C1C=C(c2ccc(-c3ccccc3)cc2)C[C@@H](c2ccc(F)cc2)C1,0.0%,x,0.0%,x,x
COc1ccc(Cn2c(O)c(/C=N/NC(=O)c3cccnc3)c3ccccc3c2=O)cc1,5.22µM*,-3.4%,13.1µM*,5.0,-3.7
Cc1ccc(-c2nc(SCC(=O)N(C)c3c(N)n(Cc4ccccc4)c(=O)[nH]c3=O)n[nH]2)cc1,5.6%,-2.2%,27.4%,-5.0,-2.0
CC(C)[C@@]1(c2ccc(Cl)cc2)ON(c2ccccc2C(F)(F)F)C1=O,2.33µM*,x,2.08µM*,x,x
O=C(O)c1ccc(C=C(c2nc3ccccc3s2)c2nc3ccccc3s2)cc1,-3.6%,12.6%,14.0%,7.5,-2.5
Nc1ccccc1C(=O)NNc1c2ccccc2nc2ccccc12,u,-15.6%,u,18.6*,111.0*
Cc1ccccc1S(=O)(=O)Cc1ccc(C(=O)NCc2cccs2)o1,u,7.2%,x,-2.9,-8.1
O=C(CSc1ccc2ccccc2c1)Nc1ccncc1,x,-1.9%,5.1%,-2.5,-14.2
O=C(CSc1nccc(=O)[nH]1)c1cc2ccccc2o1,13.8%,-8.1%,25.1%,34.2*,47.4*
CCOCCCNC(=O)c1ccc(Br)cc1,105.6%,1.0%,46.4%,26.5*,57.2
C/C(=N\O)C(C)(C)Nc1ccc(Br)cc1,-9.6%,6.5%,7.2%,2.3,7.9
CCCCC(=O)Nc1ccc(NC(=S)NC(=O)CC(C)C)cc1OC,244.1%,2.1%,u,6.0,-19.7
COc1ccc(CCNC(=O)CCC(=O)N2CC(C)Oc3ccccc32)cc1OC (configuration not stated),u,-3.7%,-22.0%,-1.2,-5.8
Cc1cc(=O)[nH]c(-n2nc(C)c(Oc3ccccc3O)c2C)n1,11.0%,-0.9%,u,1.9,-12.1
CCOC(=O)C1(CC2CCCCO2)CCN(S(=O)(=O)c2c(C)nn(C)c2C)CC1 (configuration not stated),u,12.7%,-25.7%,-0.9,15.3
COCCNC(=O)c1cc(-c2ccc(OC)c(OC)c2)on1,32.8%,-7.5%,51.7%,20.1*,18.2
COc1ccc(Cc2n[nH]c(=S)n2Cc2ccccc2)cc1Cl,-56.4%[5.75 µM],-19.7%,u,3.0,14.4
CCOC(=O)N1CCN(CC(O)COCCC23CC4CC(CC(C4)C2)C3)CC1 (configuration not stated),-98.8%,3.3%,x,-6.2,-11.9
CCCCn1c(=O)c(C(=O)Nc2ccccc2S(N)(=O)=O)c(O)c2ccccc21,26.3%[5.75 µM],0.2%,-0.6%,-3.6,24.7
CCCCCCN1Cc2ccccc2C1,8.3%,-4.1%,33.7%,7.2,-2.5
CSc1nc(-c2ccccc2)nn1C(=O)c1ccco1,-4.3%,-2.5%,13.8%,-1.8,11.2
O=C(NC1CCSc2ccccc21)c1ccccc1F (configuration not stated),28.8%,-5.3%,23.1%,31.5*,53.8*
O=C(NCc1ccc(F)cc1)C1CCCN(S(=O)(=O)c2cccc3nonc23)C1 (configuration not stated),u,-7.1%,-8.0%,-1.2,-3.1
COc1ccc(/C=N/NC(=O)c2cccc(OC(F)(F)C(F)F)c2)cc1O,21.5%,9.6%,21.1%,1.7,-0.8
